Source: PubChem BioAssay (NCATS)
Records with an inconclusive call do not appear. The source made the active and inactive calls. Calls come from the whole dose curve; as a rule, active = well fitted curve in the direction sought with a large enough effect; inconclusive = small, poorly fitted or top-dose-only effect, or another doubt; inactive = no such curve, though single readings can be large; an effect the other way counts as inactive or inconclusive. Where a SMILES comes first, the peptide text is derived from it. [ ]: non-standard residue; d: D form. 2Abz = Nc1ccccc1C(=O)O

What was measured:
CRL-7250 = normal cell line; assay: Cytotoxic Profiling of Annotated Libraries Using Quantitative High-Throughput Screening (AID 1296008); conditions: Five cell lines viability, CellTiter-Glo ATP luminescence, 48-72 h; max response: active compounds read low; note: nearly all actives have a fitted effect of over 60% in size; for max response: % is set by controls: 0 for no effect and ±100 for the full control effect
Method in brief: (§1)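 Compounds were pin-transferred onto cells and incubated 48 or 72 hr at 37 degree Celsius, 95% humidity. CellTiter-Glo was added, plates sat 10 min at room temperature, then ATP-coupled luminescence was imaged as the viability read-out.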

HEK293 = assay: as above; conditions: Five cell lines viability, CellTiter-Glo ATP luminescence, 48-72 h; max response: active compounds read low
Method in brief: as §1

HaCat [1] = assay: as above; conditions: Five cell lines viability, CellTiter-Glo ATP luminescence, 48-72 h; max response: active compounds read low
Method in brief: as §1

KB-3-1 = assay: as above; conditions: Five cell lines viability, CellTiter-Glo ATP luminescence, 48-72 h; max response: active compounds read low
Method in brief: as §1

NIH3T3 [2] = assay: as above; conditions: Five cell lines viability, CellTiter-Glo ATP luminescence, 48-72 h; max response: active compounds read low
Method in brief: as §1

HACAT [3] = assay: qHTS assay to identify novel small-molecules to repurpose for Merkel cell carcinoma treatment (AID 1296009); conditions: MCC and control cell lines, CellTiter-Glo viability, 72 h; at 44.8 µM (top of the series) unless noted; note: nearly all actives have a fitted effect of over 60% in size
Method in brief: (§2)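 Viability readout: ATP luminescence (CellTiter-Glo) after 72 hr drug exposure at 37 degree celsius. Dose-response format was 8 points for NPC and 11 points for MIPE; data normalized to in-plate controls.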

HEK293T = assay: as above; conditions: MCC and control cell lines, CellTiter-Glo viability, 72 h; series mostly up to 44.8 µM
Method in brief: as §2

NIH3T3 [4] = assay: as above; conditions: MCC and control cell lines, CellTiter-Glo viability, 72 h; at 44.8 µM (top of the series) unless noted
Method in brief: as §2

C33A = assay: Primary qHTS to identify gynecologic anti-cancer compounds using libraries of approved drugs and bioactive compounds (AID 1345084); conditions: Gynecologic cancer cell panel viability, ATPlite luminescence, 48 h; series mostly up to 57.5 µM; note: % is set by controls: 0 for no effect and ±100 for the full control effect; nearly all actives have a fitted effect of over 55% in size
Method in brief: (§3)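 Luminescence from the ATPlite ATP-monitoring reagent indicates viable cell number; lower signal means cytotoxicity. Cells received compound 16 h after seeding and were exposed for 48 h across five concentrations.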

CAOV3 = assay: as above; conditions: Gynecologic cancer cell panel viability, ATPlite luminescence, 48 h; series mostly up to 57.5 µM
Method in brief: as §3

CASKI = assay: as above; conditions: Gynecologic cancer cell panel viability, ATPlite luminescence, 48 h; series mostly up to 57.5 µM
Method in brief: as §3

Es-2 = assay: as above; conditions: Gynecologic cancer cell panel viability, ATPlite luminescence, 48 h; series mostly up to 57.5 µM
Method in brief: as §3

HeLa = assay: as above; conditions: Gynecologic cancer cell panel viability, ATPlite luminescence, 48 h; series mostly up to 57.5 µM
Method in brief: as §3

c1ccc(C(OC2CCN(CCCc3nn[nH]n3)CC2)c2ccccc2)cc1
inactive: outcome (CRL-7250) | outcome (HEK293) | outcome (HaCat [1]) | max response (KB-3-1) -3.18% | outcome (NIH3T3 [2]) | outcome (HACAT [3]) | Potency (HEK293T) | outcome (NIH3T3 [4]) | Potency (C33A) | Potency (CAOV3) | Potency (CASKI) | Potency (Es-2) | Potency (HeLa)

C=C1CCC2C(C)(C)CC(=O)CC2(C)C1CCC(C)CCOC(C)=O (centres undefined)
inactive: outcome (CRL-7250) | outcome (HEK293) | outcome (HaCat [1]) | max response (KB-3-1) 5.05% | outcome (NIH3T3 [2]) | outcome (HACAT [3]) | Potency (HEK293T) | outcome (NIH3T3 [4]) | Potency (C33A) | Potency (CAOV3) | Potency (CASKI) | Potency (Es-2) | Potency (HeLa)

COc1cc(COC2OC(CO)C(O)C(O)C2O)cc(OC)c1O (centres undefined)
inactive: outcome (CRL-7250) | outcome (HEK293) | outcome (HaCat [1]) | outcome (KB-3-1) | outcome (NIH3T3 [2]) | outcome (HACAT [3]) | Potency (HEK293T) | outcome (NIH3T3 [4]) | Potency (C33A) | Potency (CAOV3) | Potency (CASKI) | Potency (Es-2) | Potency (HeLa)

CC1CCC2(O1)C(C)(C)CC(O[C@@H]1O[C@H](CO[C@@H]3OC[C@](O)(CO)[C@H]3O)[C@@H](O)[C@H](O)[C@H]1O)CC2(C)O (some centres undefined)
inactive: max response (CRL-7250) -0.207% | outcome (HEK293) | outcome (HaCat [1]) | outcome (KB-3-1) | outcome (NIH3T3 [2]) | outcome (HACAT [3]) inactive [at 17.4 µM] | Potency (HEK293T) | outcome (NIH3T3 [4]) inactive [at 17.4 µM] | Potency (C33A) | Potency (CAOV3) | Potency (CASKI) | Potency (Es-2) | Potency (HeLa)

CC1=CC(=O)CC(C)(C)C1CCC(C)OC1OC(COC(=O)c2cc(O)c(O)c(O)c2)C(O)C(O)C1O (centres undefined)
inactive: max response (CRL-7250) -1.65% | outcome (HEK293) | outcome (HaCat [1]) | outcome (KB-3-1) | outcome (NIH3T3 [2]) | outcome (HACAT [3]) inactive [at 17.4 µM] | Potency (HEK293T) | outcome (NIH3T3 [4]) inactive [at 17.4 µM] | Potency (C33A) | Potency (CAOV3) | Potency (CASKI) | Potency (Es-2) | Potency (HeLa)

CCC(C)C1NC(=O)C2CCCN2C(=O)C(C(C)C)NC(=O)c2ccccc2NC(=O)C(Cc2ccc(O)cc2)NC(=O)C(C)NC(=O)C(C(C)O)NC1=O (centres undefined) (cyclo([2Abz]VPITAY); configuration not given here)
inactive: max response (CRL-7250) -3.19% | outcome (HEK293) | outcome (HaCat [1]) | outcome (KB-3-1) | outcome (NIH3T3 [2]) | outcome (HACAT [3]) inactive [at 17.4 µM] | Potency (HEK293T) | outcome (NIH3T3 [4]) inactive [at 17.4 µM] | Potency (C33A) | Potency (CAOV3) | Potency (CASKI) | Potency (Es-2) | Potency (HeLa)

C=C[C@@]1(C)CC(=O)C2[C@](C)(O1)[C@@H](OC(C)=O)[C@@H](O)[C@H]1C(C)(C)CCC[C@]21C (some centres undefined)
inactive: max response (CRL-7250) -2.88% | outcome (HEK293) | outcome (HaCat [1]) | max response (KB-3-1) 7.42% | outcome (NIH3T3 [2]) | outcome (HACAT [3]) inactive [at 9.27 µM] | outcome (HEK293T) inactive [at 9.27 µM] | outcome (NIH3T3 [4]) inactive [at 9.27 µM] | activity change, negative = cytotoxicity (C33A) 11.6% [at 11.6 µM] | activity change, negative = cytotoxicity (CAOV3) 10.9% [at 11.6 µM] | activity change, negative = cytotoxicity (CASKI) -3.47% [at 11.6 µM] | activity change, negative = cytotoxicity (Es-2) 1.29% [at 11.6 µM] | activity change, negative = cytotoxicity (HeLa) 4.53% [at 11.6 µM]

C#Cc1cnc2[nH]c(=O)n(C(CC)CC)c2n1
inactive: outcome (CRL-7250) | outcome (HEK293) | outcome (HaCat [1]) | max response (KB-3-1) 8.63% | outcome (NIH3T3 [2]) | outcome (HACAT [3]) | Potency (HEK293T) | outcome (NIH3T3 [4]) | Potency (C33A) | Potency (CAOV3) | Potency (CASKI) | Potency (Es-2) | Potency (HeLa)

O=C(/C=C/c1ccc(O)cc1)OC[C@]12O[C@H]1[C@@H](O)[C@@H]1C=CO[C@@H](O[C@@H]3O[C@H](CO)[C@@H](O)[C@H](O)[C@H]3O)[C@@H]12
inactive: max response (CRL-7250) -7.12% | outcome (HEK293) | outcome (HaCat [1]) | max response (KB-3-1) 8.48% | outcome (NIH3T3 [2]) | outcome (HACAT [3]) inactive [at 17.4 µM] | Potency (HEK293T) | outcome (NIH3T3 [4]) inactive [at 17.4 µM] | Potency (C33A) | Potency (CAOV3) | Potency (CASKI) | Potency (Es-2) | Potency (HeLa)

CC1[C@@H](O)[C@@H](O)C2[C@]3(C)C(C[C@H]4OC(=O)[C@H](O)[C@]1(O)[C@@]24C)C(C)(O)C[C@H](O)[C@H]3O (some centres undefined)
inactive: outcome (CRL-7250) | outcome (HEK293) | outcome (HaCat [1]) | max response (KB-3-1) 4.32% | outcome (NIH3T3 [2]) | outcome (HACAT [3]) inactive [at 17.4 µM] | Potency (HEK293T) | outcome (NIH3T3 [4]) inactive [at 17.4 µM] | Potency (C33A) | Potency (CAOV3) | Potency (CASKI) | Potency (Es-2) | Potency (HeLa)

CC1(C)CCCC2(C)C3=C(C(=O)OC3O)C(O)CC12 (centres undefined)
inactive: max response (CRL-7250) -10.8% | outcome (HEK293) | outcome (HaCat [1]) | max response (KB-3-1) 2.72% | outcome (NIH3T3 [2]) | outcome (HACAT [3]) | Potency (HEK293T) | outcome (NIH3T3 [4]) | Potency (C33A) | Potency (CAOV3) | Potency (CASKI) | Potency (Es-2) | Potency (HeLa)

CCC[C@@H]1C[C@@H](C(=O)N[C@@H]([C@H]2O[C@H](SC)[C@H](O)[C@@H](O)[C@@H]2O)[C@@H](C)O)N(C)C1
inactive: outcome (CRL-7250) | outcome (HEK293) | outcome (HaCat [1]) | outcome (KB-3-1) | outcome (NIH3T3 [2]) | outcome (HACAT [3]) | Potency (HEK293T) | outcome (NIH3T3 [4]) | Potency (C33A) | Potency (CAOV3) | Potency (CASKI) | Potency (Es-2) | Potency (HeLa)

C[C@]12CC[C@@H]3c4ccc(O[C@@H]5O[C@H](C(=O)O)[C@@H](O)[C@H](O)[C@H]5O)cc4CC[C@H]3[C@@H]1CCC2=O
inactive: max response (CRL-7250) -0.486% | outcome (HEK293) | outcome (HaCat [1]) | outcome (KB-3-1) | outcome (NIH3T3 [2]) | outcome (HACAT [3]) | Potency (HEK293T) | outcome (NIH3T3 [4]) | Potency (C33A) | Potency (CAOV3) | Potency (CASKI) | Potency (Es-2) | Potency (HeLa)
